Bioassay records (PubChem)
Shown are actives, neighbours in structure and some others; about 2.4% of the full set was active somewhere.
D2 antagonist = HTS Assay for Allosteric Antagonists of the Human D2 Dopamine Receptor: Primary Screen for Antagonists | HEK293 TREx D2 cells, calcium flux, dopamine EC80 | inhibition, % at 10 µM | AID 485344, 2010 | D(2) dopamine receptor (Homo sapiens), P14416 | 2% of 340,000 active; in the data active = inhibition above about 30%; inactive = below that, where a call was filed; also: 0% is about no effect
Target sequence (P14416 whole entry, looked up): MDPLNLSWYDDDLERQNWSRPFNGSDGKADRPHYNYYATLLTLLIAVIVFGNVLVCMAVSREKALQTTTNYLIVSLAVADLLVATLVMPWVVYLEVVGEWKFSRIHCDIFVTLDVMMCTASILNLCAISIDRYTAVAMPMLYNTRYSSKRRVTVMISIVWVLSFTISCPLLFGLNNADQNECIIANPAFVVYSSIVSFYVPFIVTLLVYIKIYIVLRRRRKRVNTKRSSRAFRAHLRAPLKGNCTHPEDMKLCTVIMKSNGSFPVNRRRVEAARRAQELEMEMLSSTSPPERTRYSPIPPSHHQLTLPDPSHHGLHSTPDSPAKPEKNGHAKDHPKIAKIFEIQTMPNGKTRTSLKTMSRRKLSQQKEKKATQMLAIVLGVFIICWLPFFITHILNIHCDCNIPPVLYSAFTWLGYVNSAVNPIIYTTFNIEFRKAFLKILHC
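HEK293 T-REx D2 cells, tet-induced, calcium dye no-wash. Cpd pintool add, 180 s kinetic, then EC80 DA, 180 s kinetic. Ca flux read.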
D2 ag-1 = HTS Assay for Allosteric Agonists of the Human D2 Dopamine Receptor: Primary Screen for Agonists. HEK293 T-REx D2 cells, calcium flux agonist mode. activation, % at 2 µM. 0.53% of 340,000 active. AID 485358, 2010;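 active = activation over 3 SD above normal in the single-dose calcium agonist read, cut at about 30% in these data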; also: 0% is about no effect
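Calcium-flux readout, 1 cycle/sec over 180 s following compound pin transfer, in inducible HEK293 Trex D2 cells (force-coupled); dopamine controls included. Positive calcium responses during this window marked compounds as potential agonists.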
D2 ag-2 = Beta-Arrestin HTS for Positive Allosteric Modulators of the Human D2 Dopamine Receptor: Agonists; D(2) dopamine receptor (Homo sapiens), P14416; DiscoveRx PathHunter D2 beta-arrestin, luminescence, 90 min; 100% = 57 uM dopamine signal; activation, % (no concentration beside the values); 0.084% of 360,000 active; AID 624465, 2012; in the data active = activation above about 40%
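Agonist mode: compounds alone added to overnight-plated D2 PathHunter cells for 90 min at 37 C, with 57 uM final dopamine (EC100) defining full response. Beta-arrestin recruitment detected by chemiluminescent reagent, read after 1 h at ambient temperature.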
D2 PAM-1 = HTS Assay for Positive Allosteric Modulators of the Human D2 Dopamine Receptor: Primary Screen for Potentiators. HEK293 T-REx D2, calcium flux, EC20 dopamine potentiation. potentiation, % at 10 µM. 0.34% of 340,000 active. AID 485347, 2010;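 active = potentiation over 3 SD above the plate norm, cut at about 30% in these data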; also: 0% is about no effect
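Primary screen. Calcium kinetics in induced HEK293 T-REx D2 cells: compound pre-addition 180 s, EC20 dopamine, 180 s more.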
D2 PAM-2 = Beta-Arrestin HTS for Positive Allosteric Modulators of the Human D2 Dopamine Receptor: Potentiators | D(2) dopamine receptor (Homo sapiens), P14416 | DiscoveRx D2 beta-arrestin cells, luminescence, 90 min; 100% = 57 uM dopamine signal | potentiation, % (concentration not given with the values) | 0.23% of 360,000 active; in the data active = potentiation above about 50%
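D2 cells co-treated with compound plus 50 nM dopamine (EC20) for 90 min at 37 deg C to detect potentiation. Beta-arrestin recruitment was read as enzyme-fragment luminescence after 1 h at ambient temperature. Full response was set by 57 uM dopamine.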
* marks the source's active call; other numbers are inactive results; / = not tested or not shown.

SMILES	D2 antagonist	D2 ag-1	D2 ag-2	D2 PAM-1	D2 PAM-2
OC(COc1ccc2c(c1)OCO2)CN1CCc2ccccc2C1 (stereo not given)	42*	1	0	-25	-32
Cc1cc(C)c(S(=O)(=O)N2CCN(C(=O)N3CCCCC3)CC2)c(C)c1	0	0	-3	7	1
C=CCn1c(C)cc(C(=O)CSc2nnc(-c3cccc(S(=O)(=O)N(CC)CC)c3)o2)c1C	-20	0	-3	39*	-12
Cc1cc(OC(=O)c2cc(C(F)(F)F)cc(C(F)(F)F)c2)c([N+](=O)[O-])c(=O)[nH]1	-9	0	-1	1	-2
CC1CCc2c(sc3nnn(Cc4cccc(C(=O)OC(C)C)c4)c(=O)c23)C1 (stereo not given)	/	0	/	3	/
O=S(=O)(Nc1ccccn1)c1ccc(Cl)c2ccccc12	31*	-1	2	-2	1
O=C(CNC(=O)c1ccc(Cl)cc1)OCC(=O)c1ccc2c(c1)OCCO2	41*	0	-2	14	-11
CC(NC(=O)COC(=O)CCc1ccccc1)c1ccccc1 (stereo not given)	35*	-1	-2	-25	-9
Cc1ccc(NC(=O)CCCn2c(=O)oc3ccccc32)c(O)c1	-10	0	-1	4	-11
CCOC(=O)c1oc2cccc(OC(C)=O)c2c1C	37*	1	-6	-7	3
S=c1[nH]c(-c2ccccc2)cs1	8	0	5	11	-16
CCCCc1nc(N2CCN(C(=O)c3ccco3)CC2)c(C#N)c2c1CCCC2	31*	1	0	2	-2
O=C(c1cccc(F)c1F)N1CCCc2ccccc21	-12	1	0	2	-11
CCCCNC(=O)NCC(=O)Nc1ccc(F)c(F)c1	40*	0	0	-4	-4
O=C(CCC(=O)N1CCOc2ccc(Cl)cc21)NCCCN1CCOCC1	-12	-1	-2	-6	-8
O=[N+]([O-])c1cc(-c2n[nH]c(-c3ccccc3)n2)cc([N+](=O)[O-])c1	-9	0	6	13	53*
O=C(CCC(=O)N1CC2CCCN2c2ccccc21)NCc1ccccc1 (stereo not given)	/	/	/	-1	/
COc1ccccc1-c1nc(CNC(=O)Nc2ccccc2)c(C)o1	/	/	/	2	/
CC(=O)N1CCN(c2ccc([N+](=O)[O-])cc2)CC1	-4	0	-1	4	-6
O=C(Nc1ccc(S(=O)(=O)N2CCCCC2)cc1)c1ccc(CN2CCOCC2)cc1	/	/	2	42*	-9
Cc1cc(C(=O)O)ccc1N/C=C1\CCCC(C)C1=O (stereo not given)	0	1	-3	-4	-25
CC1CC(C)CN(CCCSc2ccccc2)C1 (stereo not given)	25	0	-4	11	-38
Cc1cc(C)c(C#N)c(SCS(=O)Cc2ccccc2)n1 (stereo not given)	-13	-1	2	-3	-7
CN(Cc1ccccc1Cl)C(=O)C1CCC(=O)N(C2CCCCCC2)C1 (stereo not given)	-5	0	1	-6	-3
CCc1nc2ccc(C(=O)N(C)C(C)C)cn2c1N(CCC(C)C)CCN(C)C	/	/	-2	/	-9
SMILES	D2 antagonist	D2 ag-1	D2 ag-2	D2 PAM-1	D2 PAM-2
CCCCC1=CC2=CC(=O)C(C)(OC(=O)CC)C(=O)C2=CN1Cc1ccc(OC)cc1 (stereo not given)	31*	0	3	9	-1
Cc1ccccc1OCC(O)Cn1c(=N)n(CCN2CCOCC2)c2ccccc21 (stereo not given)	-14	-2	-2	40*	-12
CC(C)C(=O)NC(=S)Nc1ccc(S(=O)(=O)Nc2nccs2)cc1	39*	1	1	-5	-4
Cc1ccccc1NC(=O)COC(=O)c1ccc(S(=O)(=O)N2CCCC2)cc1	-6	1	1	9	-1
O=C(NCC1CCCO1)C(=O)NCC(c1ccco1)N1CCN(c2ccccc2)CC1 (stereo not given)	20	35*	14	-6	-8
CCc1nc2nc(C)c(NS(=O)(=O)c3ccc(F)c(C)c3)c(=O)n2[nH]1	/	0	/	-1	/
O=C1N/C(=N\S(=O)(=O)Cc2ccccc2)S/C1=C/c1cc([N+](=O)[O-])ccc1O	31*	59*	-9	2	-14
Cc1ccccc1N1CCN(Cc2c[nH]c3ccccc23)CC1	40*	0	-4	-19	-19
CC(=O)c1sc2nsc(SCCN3CCCCC3)c2c1N	-14	5	2	-3	-14
O=C(O)CCCC(=O)Nc1nc(-c2ccc(F)cc2)cs1	9	-1	-1	34*	-9
CC(C)CCSc1nc2c(c(=O)[nH]c(=O)n2C)n1CCCc1ccccc1	35*	-2	6	-8	0
Cc1ccc(S(=O)(=O)NNC(=O)CCC(=O)Nc2ccc(C)c(C)c2)cc1	32*	1	-12	10	-29
CCOC(=O)C1CCCN(Cc2ccc(OC)c(OCc3ccccc3)c2)C1 (stereo not given)	45*	-1	-5	-21	-3
Cc1cc(Nc2ccccc2)nn1C(=O)c1ccc(Cl)cc1	20	-1	1	-4	-6
Cc1ccc(NC(=S)NC2CCN(Cc3ccccc3)CC2)c(C)c1	47*	0	-1	-21	-35
CSCCC(NC(=O)c1ccco1)C(=O)N1CCN(C(c2ccccc2)c2ccccc2)CC1 (stereo not given)	34*	-1	-1	11	-8
O=S(=O)(NCCc1nnc2ccc(SCc3cccnc3)nn12)c1ccccc1	-9	0	-3	32*	-5
O=C(CCCN=C1NS(=O)(=O)c2ccccc21)Nc1ccc(Cl)cc1	6	0	-2	-16	-14
CCN1/C(=C/C=C/c2oc3ccc4ccccc4c3[n+]2CC)Oc2ccc3ccccc3c21	7	45*	3	-4	0
Cc1ccc(CSC2=NCCN2S(=O)(=O)c2ccc(C)cc2)cc1	/	/	-2	/	-7
Cc1ccc(CSCC(=O)N2CCCC2)cc1	33*	1	-5	5	-2
CN(C)S(=O)(=O)n1cnc([C@H]2c3c(ncn3Cc3ccccc3)C[C@H]3COC(=O)[C@@H]32)c1	-1	0	-5	10	-3
CCCNC(=S)NC1CC2CCCC(C1)N2Cc1ccc(F)cc1 (stereo not given)	81*	0	0	-21	-78
CC(C)CCNC(=O)C1CC(c2ccccc2C(F)(F)F)=NO1 (stereo not given)	-17	0	0	0	1
